# Assay outcomes (PubChem)
# Tau fibril ThT: blocks human tau fibril formation measured by thioflavin T. P10636. AID 1460. Potency, µM (top dose mostly 57.4 µM), inactives show at the top dose activity, negative = inhibition, usual class: inhibitors. hit rate 2.1% among 270,000. recombinant tau K18 P301L, heparin-induced fibrillization, ThT fluorescence; also: nearly all actives have a fitted effect of over 55% in size
# Target sequence (P10636 561-689 P618L limits assumed): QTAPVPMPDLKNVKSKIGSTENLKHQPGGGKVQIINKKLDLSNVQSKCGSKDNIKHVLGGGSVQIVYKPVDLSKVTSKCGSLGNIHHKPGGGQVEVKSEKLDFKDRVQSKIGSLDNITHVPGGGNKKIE
#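 K18 P301L tau (15 uM + 0.24 uM Alexa 594-tagged), heparin 20 uM, NaOAc pH 7, 6 h 37 C; ThT 30 uM, 1 h RT, ex 450/em 510 nm.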
# TR SRC2 fluor cs: counter-screen for TRb-SRC2 inhibitors: fluorescence interference. TRb/SRC2 Texas Red total fluorescence interference. Potency, µM (doses to about 106 µM), inactives show top-dose fluorescence change, negative = quenching. hit rate 0.29% among 280,000; active = well fitted curve in either direction with a large enough effect; inconclusive = small, poorly fitted or top-dose-only effect
#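 Human TRb ligand-binding domain at 0.6 uM with 20 nM Texas Red SRC2 peptide in Tris buffer containing 1 uM T3 and 5% DMSO, incubated with compound 5 h at ambient temperature. Total fluorescence (555/632 nm) calculated as parallel + 2 × perpendicular.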
# KDM4E inh: inhibitors of human JMJD2E histone demethylase | JMJD2E catalytic domain, FDH-coupled NADH fluorescence (FDH is formaldehyde dehydrogenase) | Potency, µM (doses to about 57.1 µM), for the others: at the highest dose activity change, negative = inhibition, hits mostly inhibitors | hit rate 1.6% among 230,000; active = well fitted inhibition curve with a large enough effect, not every such curve was filed as active; inconclusive = small, poorly fitted or top-dose-only effect, or another doubt; inactive = no such curve, though single readings can be large or run the other way;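 also: 0% = wells with enzyme and -100% = buffer wells without enzyme; nearly all actives have a fitted effect of over 50% in size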
# Tau FP inhib: blocks human tau fibril formation measured by polarization; P10636; K18 P301L tau heparin fibrillization, Alexa594 FP, 6 h; Potency, µM (top dose mostly 57.7 µM), inactives show top-dose activity, negative = inhibition, usual class: inhibitors; hit rate 0.39% among 280,000; also: nearly all actives have a fitted effect of over 55% in size
#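 FP of Alexa 594-tau after heparin (20 uM) induction. Substrate: human K18 P301L, 15 uM unlabeled, 0.24 uM labeled. Buffer 100 mM sodium acetate pH 7. 6 hr, 37 C.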
# TRb SRC2 PPI: inhibitors of human thyroid hormone receptor beta-SRC2 interaction | P10828 | TRbeta-SRC2 peptide binding, fluorescence polarization; receptor liganded with 1 µM T3 | Potency, µM (series often up to 106 µM), inactives show top-dose activity change, negative = inhibition, actives largely listed as inhibitors | hit rate 0.065% among 280,000 | AID 1469;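 also: plate controls were bound peptide for no effect and peptide without receptor for full effect; nearly all actives have a fitted effect of over 50% in size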
# Target sequence (P10828 whole entry, looked up): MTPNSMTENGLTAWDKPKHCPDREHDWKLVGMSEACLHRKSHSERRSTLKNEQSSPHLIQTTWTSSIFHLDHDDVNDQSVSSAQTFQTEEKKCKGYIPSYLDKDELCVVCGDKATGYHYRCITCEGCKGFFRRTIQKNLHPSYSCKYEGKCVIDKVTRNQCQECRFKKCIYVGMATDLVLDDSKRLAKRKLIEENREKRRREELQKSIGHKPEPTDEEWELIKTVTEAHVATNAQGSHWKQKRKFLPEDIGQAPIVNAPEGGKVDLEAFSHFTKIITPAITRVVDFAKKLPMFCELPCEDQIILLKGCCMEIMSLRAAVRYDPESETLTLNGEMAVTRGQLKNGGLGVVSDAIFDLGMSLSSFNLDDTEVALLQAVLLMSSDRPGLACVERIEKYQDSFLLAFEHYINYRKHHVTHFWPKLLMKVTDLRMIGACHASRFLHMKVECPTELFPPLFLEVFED
#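 Decrease in fluorescence polarization of 20 nM Texas Red SRC2 coactivator peptide flagged inhibition of its binding to 0.6 uM TRb LBD; 1 uM T3 included, incubation 5 hr, ex 555/em 632 nm.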
# Tau fluor cs: counter-screen for tau fibril formation inhibitors; Potency, µM (titrated, usually from 57.7 µM), inactives show top-dose activity change, negative = decrease; hit rate 0.93% among 280,000; tau K18 P301L (four-repeat tau fragment) Alexa594 fluorescence, heparin fibrillization; AID 1463; also: nearly all actives have a fitted effect of over 55% in size
#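 Human K18 P301L tau (15 uM unlabeled plus 0.24 uM Alexa 594-labeled, final) in 100 mM sodium acetate pH 7 was mixed with compound and 20 uM heparin and incubated 6 hr at 37 C.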
# Starred values were filed as active, the others as inactive; ? = inconclusive; / = no result shown; [ ] = remark or other dose. Rows were chosen to be rich in hits. Some 3.5% of all compounds tested hit in one or more screens of this group. Unless noted, calls follow the shape of the dose curve; as a rule, active = well fitted curve in the direction sought with a large enough effect; inconclusive = small, poorly fitted or top-dose-only effect, or another doubt; inactive = no such curve, though single readings can be large; an effect the other way counts as inactive or inconclusive. Unless noted, % is scaled to controls: 0 for no effect and ±100 for the full control effect; potency is read from the fitted curve at half-maximal effect.
SMILES,Tau fibril ThT,TR SRC2 fluor cs,KDM4E inh,Tau FP inhib,TRb SRC2 PPI,Tau fluor cs
Cc1ccc(-n2cccc2/C=C2/C(=N)N3C(=NC2=O)SN=C3S(C)(=O)=O)cc1Cl,?,?,22.4µM*,8.8%,18.6%,1.5%
COc1cc(-c2nc3cccc(C)n3c2Nc2ccc3c(c2)OCCO3)ccc1O,?,-4.5%,/,3.8%,-10.2%,17.8µM*[quencher]
CCOC(=O)SC1=N/C(=C\c2ccc(N(C)C)cc2)C(=O)S1,4.47µM*,-1.9%,-0.8%,0.6%,1.1%,-20.7%
Cc1ccc(NC(=O)N2CC=C(c3c[nH]c4ccccc34)CC2)cc1Cl,6.31µM*,1.2%,/,-10.2%,-2.8%,14.1µM*[quencher]
Cc1cccc(NC(=O)c2sc3nc4c(cc3c2N)CN(Cc2ccccc2)CC4)c1,-16.0%,-1.5%,/,-0.2%,-2.2%,-22.4%
Cc1ccccc1OC(=O)n1c(=S)oc2cc(Cl)ccc21,4.3%,-4.1%,28.2µM*,5.6%,-6.4%,-0.6%
Oc1ccc(CNc2ccccc2F)c2cccnc12,?,-1.2%,7.94µM*,6.0%,3.7%,-18.7%
COc1ccccc1-c1cc(=O)c2cccc(OC)c2o1,?,-0.9%,?,-15.2%,-0.1%,-22.5%
Oc1cc2c(cc1O)[C@H](c1ccccc1)CNCC2,?,-1.8%,14.1µM*,-10.9%,-1.3%,-14.5%
Cc1nc2ccccc2n1-c1ccccc1,-1.1%,3.0%,7.7%,3.9%,-3.7%,-1.3%
COc1cc(/C=N/NC(=O)CCn2nnc3ccccc32)ccc1O,-2.3%,-0.3%,-7.4%,10.5%,-3.2%,3.4%
O=C(CSc1nc2cc3ccccc3cc2[nH]1)Nc1cccc(C(F)(F)F)c1,-6.4%,-8.6%,/,3.16µM*,-2.0%,?
CCc1cccc(NC(=O)c2ccc(Br)o2)c1,-5.1%,-5.2%,14.7%,1.9%,0.9%,-2.3%
Cc1ccc(C)c(SCC(=O)OCC(=O)Nc2ncc(C(F)(F)F)cc2Cl)c1,-14.5%,-4.8%,0.1%,13.2%,2.6%,-14.5%
COc1cccc(NC(=O)Cn2c(CCC(=O)O)ccc2-c2ccccc2)c1,-17.0%,-0.4%,?,0.6%,-2.9%,-14.8%
Oc1ccc(/C=N/N2CCN(C3c4ccccc4-c4ccccc43)CC2)c(O)c1,-18.2%,-2.5%,-5.3%,?,1.9%,12.6µM*[quencher]
CN(C)c1ccc(S(=O)(=O)NCC(=O)OCC(=O)Nc2cc(Cl)cc(Cl)c2)cc1[N+](=O)[O-],28.2µM*,-1.0%,?,?,7.0%,?
CCn1nnnc1NC(=O)c1cccc(OC)c1,-11.4%,-4.0%,-3.1%,-3.0%,2.0%,-7.9%
O=C1NC(=S)S/C1=C/c1ccc(N2CCOCC2)o1,-2.7%,0.5%,-4.1%,11.5%,1.5%,-9.3%
CCCc1nc2ccccc2c(=O)n1/N=C/c1ccccc1O,-12.1%,0.8%,31.6µM*,-2.5%,-15.2%,-29.5%
COc1cc(-c2nc3ccc(C)cn3c2Nc2ccc3c(c2)OCCO3)ccc1O,?,-5.4%,?,10.5%,2.1%,15.8µM*[quencher]
Cc1ccc(C)c2[nH]c(=O)c(CN(CC3CCCO3)S(=O)(=O)c3ccc4c(c3)OCCO4)cc12 (configuration not stated),-2.4%,-1.4%,2.2%,-3.2%,-17.0%,-11.8%
Cc1oc(-c2ccccc2Cl)cc1-c1nn2c(-c3ccco3)nnc2s1,?,1.3%,3.1%,1.1%,1.9%,-9.0%
COc1cc(CNc2ccc(N3CCCC3)cc2)ccc1OCc1ccccc1F,3.9%,-4.4%,-3.3%,1.4%,-3.4%,6.0%
FC(F)(F)c1ccccc1NC(=S)Nc1cccc2cnccc12,22.4µM*,-1.5%,?,?,-2.0%,-21.8%
SMILES,Tau fibril ThT,TR SRC2 fluor cs,KDM4E inh,Tau FP inhib,TRb SRC2 PPI,Tau fluor cs
Nc1ncnc(N2CCOCC2)c1N,-4.7%,-2.2%,?,-4.8%,-0.5%,0.8%
CCOc1ccc(C2=C(C(=O)CC)Sc3nncn3N2C(=O)CC)cc1,3.16µM*,-2.7%,/,-13.5%,-3.6%,-28.6%
CCN(CC)c1ccc(/C=N\NC(=O)c2cccc3cc[nH]c23)cc1,6.31µM*,-5.3%,?,-4.0%,6.1%,14.1µM*[quencher]
CCN(CC)c1ccc(/C=c2\sc3nc4ccccc4n3c2=O)c(O)c1,16.7%,50.1µM*[fluorescent],?,-5.6%,-18.6%,-28.8%
CC(=O)OCCn1c2nc(=O)[nH]c(=O)c-2nc2cc(C)c(C)cc21,?,-6.0%,2.82µM*,-11.5%,-7.3%,-8.2%
COc1cc(/C=C2\S/C(=N/S(=O)(=O)c3ccccc3)NC2=O)c([N+](=O)[O-])cc1OC,14.1µM*,-27.9%,-13.8%,?,8.7%,?
CCOc1ccc(N/C=C/C(=O)c2ccc(C)cc2)c([N+](=O)[O-])c1,1.12µM*,2.8%,-1.3%,-3.4%,6.3%,-20.7%
Cc1ccc(Cn2c(CNS(=O)(=O)c3cccc([N+](=O)[O-])c3)nc3cccnc32)cc1,-12.3%,1.5%,/,8.2%,2.0%,?
O=C(NCc1cccn1Cc1ccccc1)Nc1cccc(C(F)(F)F)c1,0.2%,-4.1%,/,?,0.3%,?
Cc1ccc(OCCn2cc(/C=N/NC(=O)c3ccncc3)c3ccccc32)cc1,-8.0%,-2.9%,-4.1%,5.5%,7.1%,12.6µM*[quencher]
CCC1CN(C(=O)N2CCC(C(=O)Nc3ccccc3F)CC2)c2ccccc2O1 (configuration not stated),-6.0%,3.1%,/,3.4%,-1.5%,2.51µM*[quencher]
COc1ccc(C(=O)Nc2ccc(N3CCCC3)cc2)cc1,7.94µM*,3.6%,-5.6%,6.6%,-2.1%,15.8µM*[quencher]
COc1ccc(NC(=O)c2cccnc2Nc2ccc(OC)cc2)cc1,?,-4.3%,0.7%,?,-17.9%,14.1µM*[quencher]
CC1=C(C(=O)O)N2C(=O)[C@@H](NC(=O)C(N)C3=CCC=CC3)[C@H]2SC1 (some centres not stated),?,1.2%,22.4µM*,?,-3.0%,-29.8%
CC[n+]1c(C)sc2cc(C)ccc21,?,-0.6%,?,-10.7%,-0.4%,-20.9%
CC1(C)C2CCC1(CS(=O)(=O)Nc1cccc(S(N)(=O)=O)c1)C(=O)C2 (configuration not stated),-2.3%,-3.8%,-11.2%,-2.8%,3.5%,-2.9%
CN(C)c1ccc(/C=C2\CCCCC2=O)cc1,?,-0.5%,-4.5%,8.3%,0.3%,?
